{
  "source": "PubChem BioAssay",
  "molecular_target": "Pantothenate synthetase (Mycobacterium tuberculosis (strain ATCC 25618 / H37Rv)) (UniProt P9WIL5)",
  "sequence (P9WIL5 whole entry, looked up)": "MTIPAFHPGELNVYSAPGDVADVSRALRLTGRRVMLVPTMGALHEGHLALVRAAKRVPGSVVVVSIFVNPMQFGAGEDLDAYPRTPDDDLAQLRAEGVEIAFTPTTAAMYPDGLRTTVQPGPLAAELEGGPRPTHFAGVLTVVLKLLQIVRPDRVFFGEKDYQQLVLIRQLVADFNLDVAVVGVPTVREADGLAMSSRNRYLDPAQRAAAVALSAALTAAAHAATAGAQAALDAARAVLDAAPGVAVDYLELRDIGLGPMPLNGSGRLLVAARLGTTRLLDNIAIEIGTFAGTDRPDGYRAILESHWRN",
  "experiment": "Coupled enzyme confirmation of inhibitors against recombinant Mtb PanC (AID 375);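 note: 0% = full reaction with vehicle and 100% = no enzyme background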",
  "conditions": "coupled enzyme assay; at 10 µM, active compounds read high",
  "note": "Values without a mark were called inactive. The rule behind the calls is not given here.",
  "data": [
    {"smiles": "COc1cc(C(=O)Nc2nc(-c3cccs3)cs2)cc(OC)c1OC", "values": [
      {"measurement": "inhibition", "value": 0, "unit": "%"}
    ]},
    {"smiles": "O=C(COC(=O)c1cncc(Br)c1)NCCC1=CCCCC1", "values": [
      {"measurement": "inhibition", "value": 0, "unit": "%"}
    ]},
    {"smiles": "CCn1c(SC)nc2c(c1=O)SC(C)C2", "note": "(stereo not given)", "values": [
      {"measurement": "inhibition", "value": 0, "unit": "%"}
    ]},
    {"smiles": "c1ccc2oc(SCc3cn4ccccc4n3)nc2c1", "values": [
      {"measurement": "inhibition", "value": 0, "unit": "%"}
    ]},
    {"smiles": "COc1ccc(C2C3=C(CC(C)(C)CC3=O)Oc3ncn4nc(-c5cccnc5)nc4c32)cc1", "note": "(stereo not given)", "values": [
      {"measurement": "inhibition", "value": 0, "unit": "%"}
    ]},
    {"smiles": "Cc1cnc(C(=O)NCCc2ccc(S(=O)(=O)NC(=O)NC3CCCCC3)cc2)cn1", "values": [
      {"measurement": "inhibition", "value": 5, "unit": "%"}
    ]},
    {"smiles": "C=C(C)Cn1c(CCNC(=O)CC)nc2ccccc21", "values": [
      {"measurement": "inhibition", "value": 0, "unit": "%"}
    ]},
    {"smiles": "O=C(NC1(C(=O)NC2CCCCC2)CCCCC1)c1ccc2c(c1)OCO2", "values": [
      {"measurement": "inhibition", "value": 3, "unit": "%"}
    ]},
    {"smiles": "O=C(COC(=O)C1CC1)c1c[nH]c2ccccc12", "values": [
      {"measurement": "inhibition", "value": 1, "unit": "%"}
    ]},
    {"smiles": "COC(=O)COc1ccc(C(=O)OC)cc1", "values": [
      {"measurement": "inhibition", "value": 2, "unit": "%"}
    ]},
    {"smiles": "O=C(NC12CC3CC(CC(C3)C1)C2)C1CCCN1C(=O)NC1CCCCC1", "note": "(stereo not given)", "values": [
      {"measurement": "inhibition", "value": 0, "unit": "%"}
    ]},
    {"smiles": "COC(=O)c1sccc1NC(=O)c1csc(C)c1", "values": [
      {"measurement": "inhibition", "value": 6, "unit": "%"}
    ]},
    {"smiles": "Cn1c(SCCN2CCCCC2)nnc1-c1ccccc1Br", "values": [
      {"measurement": "inhibition", "value": 0, "unit": "%"}
    ]},
    {"smiles": "CCS(=O)(=O)N1CCCC(C(=O)NCCc2ccc(OC)c(OC)c2)C1", "note": "(stereo not given)", "values": [
      {"measurement": "inhibition", "value": 4, "unit": "%"}
    ]},
    {"smiles": "C=C(c1cccc2ccccc12)P(=O)(O)O", "values": [
      {"measurement": "inhibition", "value": 2, "unit": "%"}
    ]},
    {"smiles": "Cc1cnc(NC(=O)CSc2nnc(-c3ccccc3)n2Cc2ccccc2)s1", "values": [
      {"measurement": "inhibition", "value": 0, "unit": "%"}
    ]},
    {"smiles": "COc1ccc(S(=O)(=O)NCCOc2ccccc2)cc1OC", "values": [
      {"measurement": "inhibition", "value": 0, "unit": "%"}
    ]},
    {"smiles": "CC(C)CC(c1nnnn1CC1CCCO1)N1CCN(Cc2ccc3c(c2)OCO3)CC1", "note": "(stereo not given)", "values": [
      {"measurement": "inhibition", "value": 0, "unit": "%"}
    ]},
    {"smiles": "CN(C)CCCOC(=O)CCc1ccccc1", "values": [
      {"measurement": "inhibition", "value": 0, "unit": "%"}
    ]},
    {"smiles": "COc1ccccc1N(CN1CCCC1=O)C(=O)c1c(F)cccc1Cl", "values": [
      {"measurement": "inhibition", "value": 0, "unit": "%"}
    ]}
  ]
}
